In the supplement of paper PMC5940239:

What follows are compounds tested on Madurella mycetomatis MM55 (assay: percent growth relative to solvent control; higher = less inhibition, active = 20 or less). Details: 100 µM; 7 days.
For `O=C(Nc1c(O)cccc1-c1nc2c(C(=O)O)cccc2o1)c1cc(-c2ccccc2)on1`, the percent growth was 113% (inactive). `O=C(Nc1ccnc(-c2cccnc2)n1)c1cc(C(F)(F)F)cc(C(F)(F)F)c1` was tested, and the percent growth was 169% (inactive). In the case of `CN1CCN(c2nccc3nc(-c4ccc(F)c(F)c4)[nH]c23)CC1`, the percent growth is reported as 52.1% (inactive). `Cc1nc(-c2ccccn2)nc(NCCc2ccc(S(C)(=O)=O)cc2)c1Cl` was tested, and the percent growth was 118% (inactive). With `Cc1cc(NC(=O)c2ccc(Oc3ccc(Cl)cc3O)o2)no1` the percent growth was 135% (inactive). `CC(=O)Nc1ccc(NC(=O)c2cc(-c3cc(Cl)ccc3O)[nH]n2)cc1` was tested, and the percent growth was 155% (inactive). `COc1nc2ccc(Br)cc2cc1[C@@H](c1ccccc1)[C@@](O)(CCN(C)C)c1cccc2ccccc12` was tested, and the percent growth was 100% (inactive). With `Cc1nc2ccccn2c1C(=O)NCc1ccc(Cl)cc1` the percent growth was 33.1% (inactive). For `CC(C)(C)OC(=O)N1CCN(c2cc(-c3ccc(Oc4ccccc4)cc3)n[nH]2)CC1`, the percent growth was 112% (inactive). For `O=C(c1[nH]nc2c1CCCC2)N1CCN(Cc2ccc3c(c2)OCO3)CC1`, the percent growth was 81.8% (inactive). `CC(C)N=c1cc2n(-c3ccc(Cl)cc3)c3ccccc3nc-2cc1Nc1ccc(Cl)cc1` was tested, and the percent growth was 105% (inactive). With `O=C(NCc1ccoc1)N1CCN(Cc2ccc3c(c2)OCO3)CC1` the percent growth was 92.5% (inactive). For `CNC(=O)C1Cc2ccccc2N1C(=O)Cc1ccc(F)cc1` (stereo not given), the percent growth was 116% (inactive). `O=C(NC1=NCCS1)c1sc2cc(F)ccc2c1Cl` was tested, and the percent growth was 107% (inactive). `Cc1nn(C)cc1C(C)Nc1nncc(-c2ccc(C(F)(F)F)cc2)n1` (stereo not given) was tested, and the percent growth was 61.9% (inactive).
